Screening results (PubChem BioAssay)
HT1080-NT tox = kills 2HG-producing HT-1080-NT fibrosarcoma cells; HT-1080-NT fibrosarcoma viability, CellTiter-Glo ATP luminescence, 48 h; Potency, µM (series often up to 46.1 µM), usual class: cytotoxic; hit rate 1.6% among 360,000; AID 686970;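 also: NT is the 2HG producing partner of a matched IDH1 knockdown line; nearly all actives have a fitted effect of over 55% in size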
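Luminescent CellTiter-Glo readout after 48 hours of compound exposure at 37 degrees C defined viability of HT-1080-NT cells. Activity was normalized to DMSO wells and cell-free media wells; concentration-response curves were fitted and assigned curve classes.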
DT40 TDP1 CPT = DT40-hTDP1 cell growth loss with CPT. chicken DT40 Tdp1-/-;hTDP1 cells + 20 nM CPT, ATP luminescence, 48 h. Potency, µM (series often up to 46.2 µM), most hits filed as inhibitors. hit rate 12% among 420,000; also: nearly all actives have a fitted effect of over 55% in size
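Chicken DT40 Tdp1-/- cells stably complemented with human TDP1 were seeded at 400 cells/well in medium containing 20 nM camptothecin, exposed to pin-transferred compounds, and grown at 37 °C for at least 48 hr. Viability was read as ATP luminescence.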
DT40 TDP1 no CPT = qHTS for Inhibitors of human tyrosyl-DNA phosphodiesterase 1 (TDP1): qHTS in cells in absence of CPT; Potency, µM (titrated, usually from 46.2 µM), usual class: inhibitors; hit rate 15% among 420,000; DT40 Tdp1-/- hTDP1 cells, no CPT, ATP luminescence, 48 h; also: nearly all actives have a fitted effect of over 55% in size
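Compound effects on proliferation are scored in DT40 Tdp1-/-;hTDP1 cells in the absence of CPT. ATP levels (CellTiter-Glo luminescence) are recorded after a ≥48 hr, 37 °C incubation.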
IL1B secr inh = blocks inflammasome-driven IL-1 beta release. hit rate 4.7% among 360,000. THP-1 LPS/ATP IL-1B secretion, AlphaLISA, 16 h; stronger effect = lower value. activity change, % at 57.5 µM; in the data active = activity change below about -50%; inconclusive = mostly about -30% to -49%
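THP-1 cells pretreated 1 hr with compounds (up to 57.5 uM final), then stimulated with LPS (250 ng/mL final) plus ATP (1.25 mM final); secreted IL-1B measured by AlphaLISA after 16 hr, decreased signal indicating inhibition.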
HT1080 IDH1KD tx = toxicity to HT-1080 IDH1 knockdown cells (counter line); HT-1080 IDH1 knockdown viability, ATP luminescence, 48 h; Potency, µM (highest dose often 46.1 µM), most hits filed as cytotoxic; hit rate 2% among 360,000
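Luminescent ATP read-out (CellTiter-Glo, 10 min at room temperature) after 48 h compound exposure at 37 °C gave viability of IDH1-knockdown HT-1080 cells. Activity was normalised to DMSO and cell-free wells, then fitted as concentration-response curves.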
ALOX12 inh = ALOX12 (human) lipoxygenase inhibition; P18054; AID 1671190; Potency, µM (top dose mostly 108 µM), actives largely listed as inhibitors; purified 12hLO, xylenol orange hydroperoxide absorbance; hit rate 1.1% among 580,000
Target sequence (P18054 whole entry, looked up): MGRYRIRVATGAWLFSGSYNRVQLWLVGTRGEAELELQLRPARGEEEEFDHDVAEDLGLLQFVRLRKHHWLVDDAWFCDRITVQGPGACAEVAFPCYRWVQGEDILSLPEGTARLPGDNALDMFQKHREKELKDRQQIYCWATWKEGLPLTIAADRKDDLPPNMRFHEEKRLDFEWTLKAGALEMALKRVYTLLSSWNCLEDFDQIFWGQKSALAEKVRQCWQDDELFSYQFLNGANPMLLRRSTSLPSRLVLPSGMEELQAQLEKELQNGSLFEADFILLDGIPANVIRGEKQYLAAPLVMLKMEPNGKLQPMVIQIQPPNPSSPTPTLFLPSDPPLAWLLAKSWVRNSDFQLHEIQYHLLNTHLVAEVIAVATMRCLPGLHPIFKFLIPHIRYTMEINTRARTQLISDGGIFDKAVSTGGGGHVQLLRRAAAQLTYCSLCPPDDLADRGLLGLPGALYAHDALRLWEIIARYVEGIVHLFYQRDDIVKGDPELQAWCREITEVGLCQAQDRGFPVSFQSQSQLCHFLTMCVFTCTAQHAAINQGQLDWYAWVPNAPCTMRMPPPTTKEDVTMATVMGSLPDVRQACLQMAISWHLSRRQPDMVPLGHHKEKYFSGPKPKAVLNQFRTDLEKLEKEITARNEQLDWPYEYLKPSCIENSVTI
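Purified human 12hLO at 150 nM in 25 mM Hepes, 0.01% Triton X-100, pH 7.0, preincubated 15 min at room temperature with compound. Reaction started with 40 uM arachidonic acid, 30 min at room temperature. Hydroperoxide measured by Fe-xylenol orange, 573/405 nm absorbance ratio.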
Of the large screens only hits and unclear results are named; the others gave an inactive call. Many of the other results were omitted from the sample, so hits are more common in it than they were. Unless noted, calls follow the shape of the dose curve; as a rule, active = well fitted curve in the direction sought with a large enough effect; inconclusive = small, poorly fitted or top-dose-only effect, or another doubt; inactive = no such curve, though single readings can be large; an effect the other way counts as inactive or inconclusive.

N#C/C(=C/c1ccc(C#N)cc1)c1nc2ccccc2[nH]1	none (no result: HT1080-NT tox, DT40 TDP1 CPT, DT40 TDP1 no CPT, IL1B secr inh, HT1080 IDH1KD tx)
COc1ccc(-c2csc(NC(=O)Cc3ccccc3F)n2)c(OC)c1	DT40 TDP1 CPT inconclusive, DT40 TDP1 no CPT inconclusive, IL1B secr inh -60.5
O=C(COC(=O)/C=C/c1cn(-c2ccccc2)nc1-c1ccc2c(c1)OCCO2)NC1CCS(=O)(=O)C1 (stereo not drawn)	DT40 TDP1 CPT inconclusive, DT40 TDP1 no CPT 21µM, IL1B secr inh inconclusive
CN(C)c1cc(O)c(C(=S)Nc2ccccc2)c(N(C)C)c1	DT40 TDP1 CPT 16µM, DT40 TDP1 no CPT inconclusive
O=C(NOC[C@H](O)CO)c1ccc(F)c(F)c1Nc1ccc(I)cc1F	none (no result: HT1080-NT tox, IL1B secr inh, HT1080 IDH1KD tx)
COCCn1c(CN2CCN(C(c3ccccc3)c3ccccc3)CC2)nc2c1c(=O)n(C)c(=O)n2C	DT40 TDP1 CPT inconclusive, DT40 TDP1 no CPT 16.4µM
c1ccc(NC2=NCCN2CCC2CCCCC2)cc1	DT40 TDP1 CPT 23µM, DT40 TDP1 no CPT inconclusive
COc1ccc(CC(=O)NCC(c2cccs2)S(=O)(=O)c2ccc(F)cc2)cc1 (stereo not drawn)	DT40 TDP1 CPT inconclusive, DT40 TDP1 no CPT inconclusive (no result: HT1080-NT tox, IL1B secr inh, HT1080 IDH1KD tx)
O=C(c1ccco1)N1CCN(C(=O)c2cn(-c3ccccc3)nc2-c2ccccc2)CC1	none
O=C(N/N=C/C(Br)=C/c1ccccc1)c1ccccc1[N+](=O)[O-]	DT40 TDP1 CPT 13µM, DT40 TDP1 no CPT 13µM
Cc1ccc(NC(=O)COc2ncnc3ccccc23)c([N+](=O)[O-])c1	none (no result: HT1080-NT tox, DT40 TDP1 CPT, DT40 TDP1 no CPT, IL1B secr inh, HT1080 IDH1KD tx)
O=C(Nc1ccccc1N1CCN(C(=O)c2ccccc2)CC1)c1ccccc1Cl	DT40 TDP1 CPT inconclusive, DT40 TDP1 no CPT inconclusive
O=C(NN=C1CCCC1)c1ccc(Cl)cc1	none
CCN(CC)S(=O)(=O)c1ccc(N=NC2=C(O)CC(C)(C)CC2=O)cc1	DT40 TDP1 CPT inconclusive, DT40 TDP1 no CPT inconclusive, IL1B secr inh -55
CN1C(=O)c2ccccc2Sc2ccc(NC(=O)Nc3ccccc3F)cc21	DT40 TDP1 CPT inconclusive, DT40 TDP1 no CPT inconclusive (no result: HT1080-NT tox, IL1B secr inh, HT1080 IDH1KD tx)
CC(C)C[C@H]1CNC(=S)N1C[C@H]1CCCN1C[C@H](Cc1ccc(O)cc1)N1C[C@H](Cc2ccccc2)N(CCc2ccccc2)C1=S	DT40 TDP1 CPT inconclusive, DT40 TDP1 no CPT inconclusive, ALOX12 inh inconclusive
CCOC(=O)c1c(-c2cccs2)csc1NC(=O)CN1CCOCC1	DT40 TDP1 CPT inconclusive, DT40 TDP1 no CPT 20.6µM
CCc1cc(=O)n(CC(=O)N2CCN(c3ccc(F)cc3)CC2)c(N2CCOCC2)n1	none (no result: HT1080-NT tox, DT40 TDP1 CPT, DT40 TDP1 no CPT, IL1B secr inh, HT1080 IDH1KD tx)
Cc1ccccc1OCc1nc2ccccc2c(=O)n1/N=C/c1cn[nH]c1-c1ccccc1	HT1080-NT tox inconclusive, DT40 TDP1 CPT inconclusive, DT40 TDP1 no CPT 21µM, IL1B secr inh -53, HT1080 IDH1KD tx inconclusive
O=C(Nc1ccc2c(c1)OCO2)N1CCN(S(=O)(=O)c2ccc(Cl)cc2)CC1	DT40 TDP1 CPT inconclusive
CCN(CC)c1ccc(NC(=O)CCNS(=O)(=O)c2ccc3c(c2)CCC(=O)N3)c(C)c1	DT40 TDP1 CPT inconclusive, DT40 TDP1 no CPT 16µM
COc1ccc(Cn2c(C)nc3ccc([N+](=O)[O-])cc3c2=O)cc1	DT40 TDP1 CPT inconclusive, DT40 TDP1 no CPT 20.6µM, ALOX12 inh inconclusive
